Results from PubChem BioAssay.
A number with no mark means an inactive call. The source made the active and inactive calls.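 How the source made its calls: active means thallium flux through the channel raised or lowered by more than 3 SD from vehicle-only wells, actives on both sides; inactive means the rest.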

Experiments:
Experiment in all cases: modulators of BK channel variants, profiling panel, selectivity assay, cell-based, U2OS BacMam, thallium flux, beta subunits (AID 1259406);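 further: initial slope of Thallos dye fluorescence rise after thallium is added; log ratio against the mean of 0.3% DMSO vehicle wells on the same plate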
F380Y = settings: at 30 µM
F380Y/beta1 = settings: at 30 µM
F380Y/beta2Delta = settings: at 30 µM
F380Y/beta4 = settings: at 30 µM
[1] = target: Calcium-activated potassium channel subunit alpha-1 (Homo sapiens) + Leucine-rich repeat-containing protein 26 (Homo sapiens) (UniProt Q12791+Q2I0M4); settings: F380Y/Slo1WT/gamma1, at 30 µM
R275C = settings: at 30 µM
R275C/beta1 = settings: at 30 µM
R275C/beta2Delta = settings: at 30 µM
R275C/beta4 = settings: at 30 µM
R275C/Slo1WT/beta2 = settings: at 30 µM

Calcium-activated potassium channel subunit alpha-1 (Homo sapiens) + Leucine-rich repeat-containing protein 26 (Homo sapiens), sequence (Q2I0M4 whole entry, looked up, one chain of several): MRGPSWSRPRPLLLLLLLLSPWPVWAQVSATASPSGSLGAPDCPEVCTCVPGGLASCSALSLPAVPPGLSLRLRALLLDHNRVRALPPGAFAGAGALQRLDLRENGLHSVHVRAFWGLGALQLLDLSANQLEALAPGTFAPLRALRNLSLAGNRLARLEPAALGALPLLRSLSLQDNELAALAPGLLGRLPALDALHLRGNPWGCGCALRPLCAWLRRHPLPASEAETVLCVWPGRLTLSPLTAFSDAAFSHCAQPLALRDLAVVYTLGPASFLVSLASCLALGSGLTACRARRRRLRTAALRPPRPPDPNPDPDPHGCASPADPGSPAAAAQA

Compound | log fold change Tl+ flux (F380Y) | log fold change Tl+ flux (F380Y/beta1) | log fold change Tl+ flux (F380Y/beta2Delta) | log fold change Tl+ flux (F380Y/beta4) | log fold change Tl+ flux [1] | log fold change Tl+ flux (R275C) | log fold change Tl+ flux (R275C/beta1) | log fold change Tl+ flux (R275C/beta2Delta) | log fold change Tl+ flux (R275C/beta4) | log fold change Tl+ flux (R275C/Slo1WT/beta2)
O=S(=O)(Nc1ccccc1SCc1ccc2nonc2c1)c1cccs1 | -0.159 (active) | -0.065 | -0.0553 | -0.14 (active) | -0.142 (active) | -0.262 (active) | 0.0365 | -0.00587 | -0.0288 | -0.239 (active)
CC(C)=CC(C)=NNc1c([N+](=O)[O-])cc(C(F)(F)F)cc1[N+](=O)[O-] | 0.0422 | 0.0383 | 0.0202 | 0.0221 | -0.0328 | 0.043 | -0.0463 | -0.0753 | -0.00952 | 0.0191
O=C(CC1SC(=NC2CC3C=CC2C3)NC1=O)Nc1ccccc1Cl (stereo not given) | 0.0694 | 0.0502 | 0.0241 | -0.0131 | -0.0156 | 0.0384 | 0.0688 | 0.032 | 0.0398 | -0.0439
COc1ccc(Cl)cc1N1C(=O)C=C(c2ccccc2)C1=O | 0.0164 | 0.00407 | -0.00673 | -0.00456 | 0.00342 | -0.0171 | 0.056 | 0.00976 | 0.0143 | -0.0335
CCOC(=O)c1c(N)n(-c2ccc(Cl)cc2)c2nc3ccccc3nc12 | -0.0102 | 0.0245 | -0.0247 | 0.0204 | 0.0261 | -0.0291 | -0.0146 | -0.0215 | 0.011 | 0.0184
COc1ccc(CNCc2cc(OC)c(OC)c(OC)c2)cc1 | -0.0783 | 0.0429 | -0.0785 | -0.1 (active) | -0.099 | -0.0423 | 0.0356 | -0.0892 (active) | -0.0177 | -0.102 (active)
Cc1nn(-c2ccccc2)nc1C(=O)NNC(=O)CSCc1cccc2ccccc12 | 0.029 | 0.0449 | 0.0266 | -0.00465 | -0.0205 | 0.0152 | 0.0429 | -0.0226 | 0.097 (active) | 0.0123
O=C(CSCc1csc2ccccc12)NCc1ccc2c(c1)OCO2 | -0.00508 | -0.0221 | -0.0281 | -0.0396 | -0.13 (active) | -0.0377 | -0.0155 | -0.0321 | -0.0151 | -0.0571
O=C(CN1c2ccccc2Sc2ccccc21)NN=Cc1ccco1 | 0.028 | 0.0239 | -0.0113 | -0.113 (active) | 0.0102 | -0.00994 | 0.0301 | -0.0092 | 0.0737 | 0.032
Cc1nn(Cc2nnc(-c3cc(C(F)(F)F)cc(C(F)(F)F)c3)o2)c(C)c1Br | -0.000532 | -0.0352 | -0.0793 | -0.0305 | -0.0495 | -0.0117 | -0.0379 | -0.0199 | 0.00363 | 0.0313
CC(C)(C)c1cc2nc(C(F)(F)F)cc(NN=Cc3ccccc3)n2n1 | 0.0101 | 0.0617 | 0.0191 | -0.0217 | -0.0501 | -0.0499 | -0.0176 | -0.0336 | -0.0304 | -0.0137
Clc1cc(Cl)c(NN=Cc2cc(C#Cc3ccccc3)cs2)c(Cl)c1 | -0.0491 | 0.00923 | -0.0555 | 0.0192 | -0.0342 | -0.012 | 0.00694 | -0.0137 | 0.0367 | 0.0344
Cc1cc(NC(=S)N2CCCCCC2)ccc1Br | -0.0478 | 0.0387 | -0.0137 | -0.0575 | -0.0699 | 0.0117 | -0.00715 | -0.0104 | 0.081 (active) | -0.00913
CCOC(=O)c1cc(NC(=O)CC(C)(C)CC(=O)O)ccc1N1CCCCC1 | 0.0551 | 0.0365 | 0.0312 | 0.0131 | -0.0575 | 0.0216 | 0.0587 | 0.0261 | 0.0168 | 0.00209
O=C(CCN1CCOCC1)Nc1cc(Cl)cc(Cl)c1 | 0.0457 | 0.0335 | 0.00661 | 0.024 | -0.0241 | 0.0216 | 0.0618 | 0.0272 | 0.0419 | -0.0333
CC(=O)c1cc2cc(Cl)cc(Cl)c2oc1=O | 0.0337 | 0.0359 | -0.0227 | -0.0296 | -0.0196 | -0.0332 | 0.029 | 0.0111 | -0.0163 | -0.0243
